In PubChem BioAssay (NCATS):
Results filed as inconclusive are left out. The source made the active and inactive calls. The call rests on the fitted dose curve; in most records, active means well fitted inhibition curve with a large enough effect; inconclusive means small, poorly fitted or top-dose-only effect; inactive means flat fitted curve, though single readings scatter.

Legend:
Assay in all cases: qHTS profiling for inhibitors of Plasmodium falciparum proliferation (AID 504749); further: nearly all actives have a fitted effect of over 60% in size
Details in all cases: P. falciparum in erythrocytes, SYBR Green DNA, 72 h; series mostly up to 28.7 µM
AA1029 = system: AA1029
How it was run: (§1)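 Fluorescence of SYBR Green-bound parasite DNA, read at 485/535 nm, served as the growth measure. Infected erythrocytes were cultured with compound 72 h; artemisinin (0.29 uM) and DMSO wells defined the normalization range.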

C2A = system: C2A
How it was run: as §1

CP211 = system: CP211
How it was run: as §1

CP215 = system: CP215
How it was run: as §1

CP217 = system: CP217
How it was run: as §1

CP250 = system: CP250
How it was run: as §1

CP252 = system: CP252
How it was run: as §1

CP256 = system: CP256
How it was run: as §1

CP269 = system: CP269
How it was run: as §1

CP325 = system: CP325
How it was run: as §1

CP329 = system: CP329
How it was run: as §1

DIV14 = system: DIV14
How it was run: as §1

DIV17 = system: DIV17
How it was run: as §1

FAB9 = system: FAB9
How it was run: as §1

N140 = system: N140
How it was run: as §1

P93_24 = system: P93_24
How it was run: as §1

PAD = system: PAD
How it was run: as §1

PC15 = system: PC15
How it was run: as §1

SC27B = system: SC27B
How it was run: as §1

TAB165 = system: TAB165
How it was run: as §1

Measured: Potency

Oc1ccc(/C=C\c2cc(O)cc(O)c2)cc1
inactive: all assays above
